# The list is not random: actives were taken first. Their share in the collection is about 19%.
# TDP1 cell noCPT = qHTS for Inhibitors of human tyrosyl-DNA phosphodiesterase 1 (TDP1): qHTS in cells in absence of CPT; DT40 Tdp1-/- hTDP1 cells, no CPT, ATP luminescence, 48 h; actives 15% (n = 420,000); AID 686978, 2013; Potency, µM (top dose mostly 46.2 µM), hits mostly inhibitors; also: nearly all actives have a fitted effect of over 55% in size
#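 No-CPT arm: Tdp1-/-;hTDP1 DT40 cells (400/well) plus compounds, incubated ≥48 hr at 37 °C. Readout CellTiter-Glo luminescence.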
# IL-1B inflam inh = inhibitors of inflammasome signaling (IL-1 beta secretion); THP-1 LPS/ATP IL-1B secretion, AlphaLISA, 16 h; active compounds read low; activity change, % at 57.5 µM; actives 4.7% (n = 360,000); AID 743279; in the data active = activity change below about -50%; inconclusive = mostly about -30% to -49%
#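 Secreted IL-1B measured by AlphaLISA bead assay after 16 h compound exposure of THP-1 cells; compounds (final up to 57.5 uM) added 1 h before LPS (250 ng/mL) and ATP (1.25 mM) stimulation; lower signal means less secretion.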
# HT1080-NT tox = kills 2HG-producing HT-1080-NT fibrosarcoma cells | HT-1080-NT fibrosarcoma viability, CellTiter-Glo ATP luminescence, 48 h | Potency, µM (top dose mostly 46.1 µM), hits mostly cytotoxic | actives 1.6% (n = 360,000) | AID 686970;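 also: NT is the 2HG producing partner of a matched IDH1 knockdown line; nearly all actives have a fitted effect of over 55% in size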
#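 Fibrosarcoma NT cells, 750 per well in 5% FBS RPMI, were exposed to compound for 48 hours. Viability: CellTiter-Glo luminescence.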
# TDP1 cell CPT = DT40-hTDP1 cell growth loss with CPT | chicken DT40 Tdp1-/-;hTDP1 cells + 20 nM CPT, ATP luminescence, 48 h | Potency, µM (doses to about 46.2 µM), actives largely listed as inhibitors | actives 12% (n = 420,000); also: nearly all actives have a fitted effect of over 55% in size
#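 Chicken DT40 Tdp1-/- cells stably complemented with human TDP1 were seeded at 400 cells/well in medium containing 20 nM camptothecin, exposed to pin-transferred compounds, and grown at 37 °C for at least 48 hr. Viability was read as ATP luminescence.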
# HT1080 IDH1KD tx = toxicity to HT-1080 IDH1 knockdown cells (counter line); HT-1080 IDH1 knockdown viability, ATP luminescence, 48 h; Potency, µM (doses to about 46.1 µM), most hits filed as cytotoxic; actives 2% (n = 360,000); AID 686971
#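 In this qHTS, HT-1080 cells depleted of IDH1 are exposed for 48 h at 37 °C to compound titrations. Toxicity is scored from CellTiter-Glo luminescence, with DMSO as full viability and medium alone as none.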
# Numbers stand for hits; i = inactive; ? = inconclusive; nt = no result shown. Unless noted, calls follow the shape of the dose curve; as a rule, active = well fitted curve in the direction sought with a large enough effect; inconclusive = small, poorly fitted or top-dose-only effect, or another doubt; inactive = no such curve, though single readings can be large; an effect the other way counts as inactive or inconclusive.
SMILES,TDP1 cell noCPT,IL-1B inflam inh,HT1080-NT tox,TDP1 cell CPT,HT1080 IDH1KD tx
COc1ccccc1-c1cc(C(F)(F)F)nc(S(=O)(=O)CCCC(=O)NCc2ccc(F)cc2)n1,4.1µM,-100,9.2µM,2.9µM,16µM
O=C(NCCCc1ccccc1)c1nn(-c2ccccc2F)nc1CO,21µM,nt,nt,?,nt
Cc1c(-c2cccc(Cl)c2)nc2ccccc2c1C(=O)OCC(=O)Nc1ccc2c(c1)OCO2,?,-59,i,?,?
CN1c2ccccc2C(O)=C(C(=S)Nc2ccccc2)S1(=O)=O,26µM,i,i,18µM,i
CCc1noc(C)c1C(=O)OCC(=O)NC(=O)c1ccccc1,i,i,i,i,i
CCN1CCN(c2ccc(S(=O)(=O)N3CCCCC3)cc2NC(=O)c2ccc(OC(F)F)cc2)CC1,?,-75.7,i,?,i
CC(C)(C)c1ccc(CC(=O)N2CCC2(C)C(=O)Nc2ccc(F)cc2F)cc1 (centres undefined),16.4µM,i,i,23.1µM,?
O=C(NCc1ccc(F)cc1)c1ccc(CSCc2cccc(Cl)c2)o1,21µM,nt,nt,?,nt
COc1ccc(/C=N/Nc2ncnc(Cl)c2N)cc1OC,?,i,i,i,i
Cc1cccc(CNc2ncncc2-c2ccc(C(=O)N(C)C)cc2)c1,3.7µM,nt,nt,?,nt
O=C(COC(=O)COc1ccc(Br)cc1)NNC(=O)c1ccccc1,?,i,i,i,i
O=C(CSC1=Nc2ccccc2N=C(c2ccc(F)cc2)C1)NCc1ccccc1,18µM,nt,nt,?,nt
CCOC(=O)c1c(C)nc2c(c1-c1ccc(OC)cc1)C(=O)CC(C)(C)C2,?,i,i,?,i
O=C(NCC(c1cccs1)N1CCOCC1)c1ccc(OCc2ccccc2)cc1 (centres undefined),20.6µM,i,i,14.6µM,i
CC(C(=O)O)n1c2ccccc2c2cnn(C)c(=O)c21 (centres undefined),i,i,i,i,i
O=C(NCCc1ccccc1)c1ccc(CSc2nc3ccncc3n2Cc2ccccc2)cc1,?,nt,nt,4.6µM,nt
O=C(C[C@H]1C[C@H](C(=O)N2CCOCC2)[C@@]2(CCC3CCCC3)c3[nH]c4cc(-c5ccco5)ccc4c3CCN2C1=O)NCCCn1ccnc1,?,?,?,?,16µM
COc1ncc2ncc(=O)n(C[C@H]3CCCO3)c2n1,i,nt,nt,i,nt
Cn1c(SCC(=O)N2CCCCC2)nc2cccnc21,i,i,i,i,i
COc1ccc2c(c1OC)C(=O)NC(C)=C(C(=O)OC(C)(C)C)C2O (centres undefined),i,-63.1,i,i,i
CCOC(=O)c1cc(-c2ccccc2)n(CC(=O)Nc2ccc(OCC)cc2)c1C,?,i,i,?,i
CCCCNc1nc2ccccc2c2nc(-c3ccccc3)nn12,20.6µM,nt,nt,?,nt
COc1cccc(CC(=O)Nc2ccc3nc(C)sc3c2)c1,13µM,i,i,?,i
Oc1ccccc1Nc1ncnc2c1oc1ccccc12,i,i,i,i,i
CCOC(=O)c1ccccc1NC(=O)N1CCc2c(sc(C)c2CC)C1c1ccccc1 (centres undefined),16µM,nt,nt,?,nt
SMILES,TDP1 cell noCPT,IL-1B inflam inh,HT1080-NT tox,TDP1 cell CPT,HT1080 IDH1KD tx
O=C(NC(c1ccc(-c2ccccc2)cc1)c1cnccn1)C1CCN(Cc2ccc(Cl)c(Cl)c2)CC1 (centres undefined),?,i,i,?,i
Nc1[nH]c(C(=O)c2ccccc2)c(-c2ccncc2)c1C(=O)NC1CC1,i,i,i,i,?
CCCCC(c1nnnn1CCOC)N1CCN(C(=O)c2ccco2)CC1 (centres undefined),i,i,i,18.4µM,i
CCN1CCN(C(=O)c2nn(C)c3c2CS(=O)(=O)c2ccccc2-3)CC1,i,i,?,i,?
COc1ccc(/C=N/NC(=O)c2ccc(N3CCCC3=O)cc2)cc1,i,i,i,i,i
COc1cc2c(c(OC)c1OC)-c1ccc(SC)c(=O)cc1C(NC(=O)c1ccccc1)CC2 (centres undefined),0.0164µM,?,?,0.0146µM,?
CCCCN(C)c1nc2c(S(=O)(=O)c3ccc(CC)cc3)nnn2c2ccc(Cl)cc12,10µM,nt,nt,12µM,nt
COc1ccc(OCC(=O)Nc2ccccc2C(=O)N2CCCC2)cc1,i,i,i,i,i
Cc1ccc(CN2CCC(CNC(=O)c3cc4ccc5cccnc5c4[nH]3)CC2)cc1,16.4µM,nt,nt,16.4µM,nt
Cc1cc(C)c2[nH]c(=O)c(C(c3nnnn3CC3CCCO3)N3CCCC(C)C3)cc2c1 (centres undefined),?,?,i,18µM,i
COc1ccc(CN2CCCC(C(=O)N3CCCC3)C2)c(OC)c1OC (centres undefined),i,i,i,i,i
COCCn1c(SCC#N)nnc1-c1ccccc1,i,i,i,i,i
CN(C)CCNC(=O)C(=O)Nc1cc2c3c(c1)CCC(=O)N3CCC2,i,i,i,i,i
CC[C@H](C)C(=O)O[C@H]1CCC=C2C=C[C@H](C)[C@H](CC[C@@H]3C[C@H](O)CC(=O)O3)[C@H]21,13µM,nt,nt,19µM,nt
O=C(N/N=C/c1ccc2c(c1)OCO2)c1cccnc1,i,i,i,i,i
O=C(Nc1nnc([C@@H]2C[C@H](O)[C@@H](CO)O2)s1)c1cccc(C(F)(F)F)c1,i,i,i,i,i
COc1ccc(N2C3=C(CC4=C2CC(C)(C)CC4=O)C(=O)CC(C)(C)C3)cc1,3.3µM,-102,7.1µM,4.6µM,?
CCC(=O)NCc1nc2ccccc2n1Cc1ccccc1,i,nt,nt,?,nt
CC1CCCN(S(=O)(=O)c2ccc(NC(=O)c3nc(SC(C)C)ncc3Cl)cc2)C1 (centres undefined),13µM,nt,nt,8.2µM,nt
O=C(O)Cc1ccc(N2N=C(c3ccccc3)CC2=O)cc1,i,i,i,i,i
COc1ccc(CCNc2c(C)c(C)nc3ncnn23)cc1,2.6µM,i,10µM,2.3µM,7.1µM
CN(Cc1nc(-c2ccc(Cl)cc2)no1)C(=O)c1ccc2c(c1)OCO2,i,i,i,i,i
CCn1c(=O)c2cc(C(=O)NCC(OC)OC)sc2c2ccccc21,?,-56,i,?,i
O=c1c(-c2cccs2)nc2cnc(N3CCNCC3)nc2n1C1CC1,20.6µM,nt,nt,?,nt
COc1ccc(NC(=O)c2c(-c3ccccc3)noc2C)c(OC)c1,i,i,i,i,i
Cc1ccc(/C=C2/SC(=S)N(CCCC(=O)Nc3ccc(O)cc3)C2=O)cc1,23.1µM,-62.3,16.4µM,?,20.6µM
COc1cc(NC(=S)N2CCC(C(N)=O)CC2)c(OC)cc1Cl,i,i,i,i,i

# High-throughput results deposited in PubChem BioAssay by National Center for Advancing Translational Sciences (NCATS).
